An excerpt weighted towards active compounds, which were near 0.5% of everything screened.
E coli growth-1: E. coli growth inhibition; Escherichia coli growth, OD600, 23 h; stronger effect = lower value; OD600 absorbance (concentration not given with the values); AID 1053175; 330,000 compounds, 0.21% hits;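 active = OD600 absorbance below the run mean of sample wells minus 3.6 SD, in any replicate, cut at about 0.56 in these data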
Tat transport: E. coli Tat transport inhibition. AID 488895. inhibition, % at 10 µM. E. coli MC4100 TorA-mCherry Tat export, fluorescence. 340,000 compounds, 0.036% hits;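 active = mean replicate inhibition at least 50% and at least half of replicates individually reaching 50%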;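 note: exported cargo escapes ClpAP degradation while cytoplasmic cargo is degraded and loses fluorescence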
AddAB inh: less growth of phage-infected E. coli with AddAB. E. coli expressing H. pylori AddAB, absorbance growth. inhibition, % at 11.9 µM. 330,000 compounds, 0.29% hits. AID 435030; in the data active = inhibition above about 12%
phage Ecoli inh: E. coli growth loss with phage present | inhibition, % at 11.9 µM | growth absorbance | 360,000 compounds, 0.26% hits; in the data active = inhibition above about 11%
E coli growth-2: bacterial growth inhibition, counter-screen for AddAB inhibitors | E. coli V3065 growth, OD600 absorbance, 18 h | inhibition, % at 11.9 µM | 330,000 compounds, 0.27% hits | AID 449728;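 active = inhibition above the campaign's mean inhibition across all tested compounds plus 3 SD, cut at about 9.9% in these data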;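 note: uninfected addAB+ strain grown without phage in ampicillin broth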
RecBCD conf: growth loss of phage-infected V66 E. coli, RecBCD confirmation screen; E. coli V66 + T4 2- phage, growth OD; inhibition, % at 11.9 µM; 890 compounds, 45% hits; AID 651982; shares compounds with phage Ecoli inh;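 active = mean inhibition over triplicates exceeding the hit threshold derived in the original primary screen, cut at about 11% in these data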
Ecoli viability: inhibits E. coli viability, flagging RecBCD hits as nonselective; 890 compounds, 29% hits; absorbance (OD) growth; shares compounds with phage Ecoli inh; inhibition, % at 11.9 µM; AID 651983; in the data active = inhibition above about 20%;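 note: E. coli strain V66 grown with compound alone and no phage infection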
AddAB counter: growth loss of phage-infected AddAB E. coli, RecBCD counter-screen | inhibition, % at 11.9 µM | 890 compounds, 45% hits | shares compounds with phage Ecoli inh | E. coli expressing H. pylori AddAB + T4 phage, OD growth; gene 2 mutant T4, recBCD-deleted host;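 active = mean inhibition above the solvent-only control wells' mean plus 3 SD, cut at about 22% in these data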;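 note: higher means less bacterial growth from phage killing when AddAB is blocked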
Hits are given with their value; . = inactive; / = not tested or not shown; ! = not confirmed by another sample.

SMILES	E coli growth-1	Tat transport	AddAB inh	phage Ecoli inh	E coli growth-2	RecBCD conf	Ecoli viability	AddAB counter
Nc1nc(N)c2cc(S(=O)(=O)c3ccc4ccccc4c3)ccc2n1	/	/	/	28	/	101	99	101
Cc1cccc(N=Nc2ccc(O)c3ncccc23)c1	.	.	.	16	.	.	.	.
N#Cc1ccc(C23CC4(C2)C(CN(Cc2ccc(C(F)(F)F)cc2)C4c2ccccc2)C3c2ccc(Cl)nc2)cc1 (stereo not drawn)	.	/	/	/	/	/	/	/
CN1CCSc2ccc(C(=O)Nc3ccc(Cl)cc3)cc21	/	.	.	100.2	.	.	.	.
COc1cc(C=NNC(=O)c2ccc(Cn3cc(Br)c([N+](=O)[O-])n3)o2)cc(OC)c1O	.	/	/	/	/	/	/	/
On1onc2c3cc(-c4ccccc4)nc3ccc21	0.47	.	.	13	11	.	.	.
COC(=O)[C@@]12CCCCN1C(c1ccc(-c3ccccc3)cc1)C1C(=O)N(C)C(=O)C12 (stereo partly drawn)	.	/	/	/	/	/	/	/
NC(CO)c1cn(C(CCC(=O)O)C(=O)N2CCNCC2)nn1 (stereo not drawn)	.	/	/	/	/	/	/	/
Oc1ccc(C=NNC(=S)Nc2cccnc2)nc1	/	.	/	21.3	/	18.7	21.4	36.2
COc1cc(C=NN2CCOCC2)ccc1OCc1ccccc1	.	/	/	/	/	/	/	/
O=C(COc1cccc(Br)c1)NN=C1CCSC1	.	/	/	/	/	/	/	/
Nc1nc(=S)c2ncn(C3OC(CO)CC3O)c2[nH]1 (stereo not drawn)	/	.	/	12	/	12	.	38
CCn1cc(C(=O)OCC(=O)c2cc(C)n(-c3ccccc3)c2C)c(=O)c2ccc(C)nc21	.	.	.	.	.	/	/	/
CCc1ccc(NC(=O)CCC(=O)N2CCSc3ccccc32)cc1	.	.	.	14	.	.	.	.
Cc1cc(NS(=O)(=O)c2ccc(NC(=S)Nc3ccc(Cl)cc3C)cc2)no1	.	.	.	12.4	.	.	.	.
Cc1cc(NC(c2cccnc2)c2ccc3cccnc3c2O)no1 (stereo not drawn)	.	.	.	13	.	.	.	.
COC(=O)Cn1cc(C(=O)c2ccco2)c2ccccc21	.	.	.	.	.	/	/	/
O=[N+]([O-])c1ccc(O)c2ncccc12	0.066	.	64	62	67	79	74	69
COc1cc(/C=N/NC(=O)c2ccncc2)ccc1O	/	.	.	100.3!	.	.	.	.
C/C(CC(=O)Nc1ccccn1)=N\NC(=O)c1ccccc1O	/	.	.	19	.	.	.	.
O=C(C(=O)c1cc(Br)ccc1O)c1cc(Br)ccc1O	0.172	.	/	13.1	/	12.7	.	.
COc1ccc(C=NNc2nncc3ccccc23)cc1	.	/	/	/	/	/	/	/
CC(=O)Nc1ccc(Sc2ccc([N+](=O)[O-])o2)cc1	.	.	/	21	/	15	.	72
COc1cccc(NC(=O)c2ccc3c(c2)N(C)CCS3)c1	.	.	.	.	.	/	/	/
COc1ccc(C2CC(=O)C=C(c3ccc4c(c3)sc3ccccc34)C2)cc1 (stereo not drawn)	.	/	/	/	/	/	/	/
SMILES	E coli growth-1	Tat transport	AddAB inh	phage Ecoli inh	E coli growth-2	RecBCD conf	Ecoli viability	AddAB counter
O=C(NN=C/C=C/c1ccc([N+](=O)[O-])cc1)c1cccs1	.	/	/	/	/	/	/	/
Cc1cc(C(=O)OC2C(C)NS(=O)(=O)C3CC4C=C[C@]23O4)cc([N+](=O)[O-])c1 (stereo partly drawn)	.	/	/	/	/	/	/	/
CC1(C)CC[C@]2(C(=O)O)CC[C@]3(C)C(=CCC4[C@@]5(C)CCC(O)C(C)(C)C5CC[C@]43C)C2C1 (stereo partly drawn)	.	/	/	/	/	/	/	/
CC(=NN1CCN(Cc2ccc(Cl)cc2)CC1)c1ccc(F)cc1	.	/	/	/	/	/	/	/
Nc1nc(N)c2cc(CNc3ccc(Cl)c(Cl)c3)ccc2n1	/	/	/	58	/	41	36	73
CC(C)(C)/C(O)=C(/C#N)c1nc2ccccc2[nH]1	/	.	.	.	.	/	/	/
COc1ccc(N/N=C/c2c(C(=O)O)ccc3ccccc23)cc1	/	.	.	11	16	.	.	.
COc1cccc(-c2cnc(C(O)c3cc(Cl)cc(Cl)c3)[nH]2)c1 (stereo not drawn)	/	/	/	12	/	11	.	.
CC(C)(C)Nc1nc(Cl)nc(Nc2ccccc2)n1	.	.	.	.	.	/	/	/
COc1cccc(N2C(CC(=O)O)c3ccc(C=CC(=O)O)cc3S2(=O)=O)c1 (stereo not drawn)	.	/	/	/	/	/	/	/
OC(CN1CCN(c2ccccn2)CC1)Cn1c2ccccc2c2ccccc21 (stereo not drawn)	.	.	.	12	.	.	.	.
COc1cccc(N=Nc2ccc(O)c3ncccc23)c1	/	.	.	13	.	.	.	.
Oc1ccc(/C=N/Nc2ccc(Cl)nn2)c(O)c1O	/	.	.	10.9	.	.	.	21.4
CCc1cc(OCCN(C)C)ccc1Cl	.	.	.	.	.	/	/	/
O=C(NNC(=O)c1cc(-c2cccnc2)nc2ccccc12)Nc1ccc(Cl)cc1	0.52	.	.	13	.	.	.	.
Oc1c(I)cc(Cl)c2cccnc12	0.12	.	31	32	44	43	49	40
CCOC(=O)c1ccc(NC(=O)CSc2nc3ncccc3[nH]2)cc1	.	.	.	11	.	.	.	.
Nc1nc(F)nc2c1ncn2[C@@H]1O[C@H](CO)[C@@H](O)[C@@H]1O	/	.	.	75	.	78	79	78
COC(=O)c1ccc(NC(=O)Nc2ccc([N+](=O)[O-])cc2)cc1	0.42	.	.	14	.	.	.	.
CC(C(=O)NCCc1c[nH]c2ccccc12)C1C[C@]1(C)C(NC(=O)OCc1ccccc1)c1ccccc1 (stereo partly drawn)	.	/	/	/	/	/	/	/
O=C(CCn1cnc(-c2ccccc2)c1-c1ccccc1)N/N=C/c1ccccc1O	/	.	.	11.0	.	.	.	.
FC(F)(F)c1cc(C(F)(F)F)c2ccc(N3CCN(c4ccc(Cl)cc4)CC3)nc2n1	.	.	.	.	.	/	/	/
COc1ccc(C2=CC(=O)CC(c3ccc(OC)c(OC)c3)C2)cn1 (stereo not drawn)	.	/	/	/	/	/	/	/
CC(C)C[C@H]1CNC(=S)N1C[C@H]1CCCN1C[C@H](Cc1ccccc1)N1C[C@H](Cc2ccc(O)cc2)N(CC2CCCCC2)C1=S	/	/	/	12	/	.	.	.
COc1ccc(-n2c(O)c(C=NNS(=O)(=O)c3cc(C)ccc3C)c3ccccc3c2=O)cc1OC	.	/	/	/	/	/	/	/
Nc1nc(N)nc(-c2ccc([N+](=O)[O-])o2)n1	0.51	.	/	103	/	64	89	98
O=C(c1ccc(-c2ccccc2)c(F)c1)C1CCCN(CCCn2cccn2)C1 (stereo not drawn)	.	.	.	99.5	.	.	.	.
O=C1CCC(O)CCN1CCSc1ccc(Br)cc1 (stereo not drawn)	.	/	/	/	/	/	/	/
FC(F)(F)c1cnc(NN=Cc2ccncc2)c(Cl)c1	.	/	/	/	/	/	/	/

Assay outcomes: PubChem, several laboratories
